This note sets out measurements from PubChem BioAssay (Tox21).

Test [1] in a line: Nuclear factor erythroid 2-related factor 2/antioxidant responsive element (Nrf2/ARE) small molecule agonists: qHTS cell viability counter screen in human keratinocytes (AID 1919968; active = well fitted curve in the direction sought with a large enough effect in the repeat runs; an effect the other way counts as inactive or inconclusive; note: nearly all actives have a fitted effect of over 55% in size). The essentials: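 KeratinoSens HaCaT cells, 1,500/well, preincubated 5 h, then exposed to compounds in DMSO for 23 h at 37 C/5% CO2. Viability read as CellTiter-Fluor fluorescence after 1 h, in the same wells as the ARE-luciferase read.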

Test [2] can be described thus: Nuclear factor erythroid 2-related factor 2/antioxidant responsive element (Nrf2/ARE) small molecule agonists: luciferase reporter gene qHTS assay in human keratinocytes (AID 1919969). Note: nearly all actives have a fitted effect of over 35% in size. Note: potency is the fitted concentration of half-maximal effect.
Test [3] addresses Gonadotropin-releasing hormone receptor (Homo sapiens) (UniProt P30968). Nature of the test: Human gonadotropin-releasing hormone receptor (GnRHR) small molecule agonists, calcium flux assay in GnRHR-HEK293 cells (AID 1920063). Note: nearly all actives have a fitted effect of over 35% in size. The essentials: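 HEK293 cells stably expressing human GnRHR were dye-loaded for 1 h at 37 C. Compound was added in agonist mode and fluorescence (Ex/Em 480/540) recorded kinetically for 3 min. Fifteen concentrations, triplicates.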

Test [4] deals with KiSS-1 receptor (Homo sapiens) (UniProt Q969F8). Nature of the test: Human kisspeptin (KISS1R) small molecule agonists, calcium flux assay in KISS1R-HEK293 cells (AID 1920064; active = well fitted curve in the direction sought with a large enough effect in the repeat runs; an effect the other way counts as inactive or inconclusive). The essentials:
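HEK293 cells stably expressing human KISS1R were loaded with calcium dye for 1 h at 37 C, then given compound; fluorescence (Ex/Em 480/540) was read kinetically for 3 min. Fifteen concentrations, triplicate.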

A short description of test [5]: G protein-coupled receptor (GPCR) small molecule agonists, calcium flux assay: HEK293 wild type cell line counter screen (AID 1920065). The essentials: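 Wild-type HEK293 cells plated 18 h, loaded with calcium dye 1 h at 37 C, then compounds added in agonist mode (ATP as positive control). Kinetic fluorescence Ex/Em 480/540 recorded 3 min at 1 sec intervals; 15 concentrations, triplicate.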

Test [6] can be described thus: p53 small molecule agonists, cell-based qHTS assay with human liver microsomes (AID 1963577). The essentials: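 Fluorescence of the beta-lactamase reporter in p53RE-bla cells, detected with LiveBLAzer substrate (2 h, room temperature, dark), served as the read-out after 16 h compound exposure at 37 C with human liver microsomes and NADPH, each 0.5 mg/mL final.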
A short description of test [7]: p53 small molecule agonists, cell-based qHTS assay with rat liver microsomes (AID 1963578). The essentials: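 Cells carrying a p53 response element–beta-lactamase reporter were plated and rested 5 h, then dosed with compound in DMSO plus rat liver microsomes and NADPH, each at 0.5 mg/mL final. After 16 h at 37 C, LiveBLAzer substrate was added for 2 h.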
Test [8] in a line: p53 small molecule agonists, cell-based qHTS assay with human liver microsomes: qHTS cell viability counter screen (AID 1963579). Note: nearly all actives have a fitted effect of over 45% in size. The essentials: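 Cytotoxicity counter screen: p53RE-bla, 4,000 cells/well; 5 h settle, 37 C/5% CO2; cpd + HLM 0.5 mg/mL + NADPH 0.5 mg/mL (final); 16 h, 37 C; CellTiter-Glo, 30 min RT, luminescence.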
Test [9] is described as follows: p53 small molecule agonists, cell-based qHTS assay: qHTS cell viability counter screen (AID 1963581). Note: nearly all actives have a fitted effect of over 45% in size. The essentials: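 p53RE-bla HCT-116 cells, compounds added 5 h after plating and incubated 16 h at 37 C. Cytotoxicity measured in the same wells as intracellular ATP by CellTiter-Glo luminescence after 30 min at room temperature.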
Test [10] in a line: p53 small molecule agonists, cell-based qHTS assay (AID 1963582; active = well fitted activation curve with a large enough effect in the signal ratio in the repeat runs, not every such curve was filed as active; the % refers to the signal ratio). The essentials:
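p53RE-bla reporter cells, compounds added in DMSO after 5 h plating, incubated 16 h at 37 C. Beta-lactamase read via 2 h room-temperature LiveBLAzer B/G FRET substrate, fluorescence intensity.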

In test [11] the target is 5-hydroxytryptamine receptor 2A (Homo sapiens) (UniProt P28223). Nature of the test: 5-hydroxytryptamine receptor 2A (HTR2A) small molecule antagonists, cell-based qHTS assay (AID 1963586). Note: nearly all actives have a fitted effect of over 45% in size. The essentials: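 Antagonist-mode intracellular calcium assay: DOI (4 nM) added after 5 min compound pre-incubation at room temperature to dye-loaded HTR2A-CHO cells. Fluorescence followed for 3 min, sampled every second.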

Test [12] has the same target. Nature of the test: 5-hydroxytryptamine receptor 2A (HTR2A) small molecule agonists, cell-based qHTS assay (AID 1963587). Note: nearly all actives have a fitted effect of over 30% in size. The essentials:
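HTR2A-CHO cells, plated 18 h at 37 C/5% CO2, dye-loaded 1 h at 37 C; compounds in DMSO added by pin tool (agonist mode). Intracellular calcium flux read as kinetic fluorescence on FDSS over 2 min at 1 s intervals.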

Test [13] has as its target Muscarinic acetylcholine receptor M1 (Homo sapiens) (UniProt P11229). Nature of the test: Cholinergic receptor muscarinic 1 (CHRM1) small molecule antagonists, cell-based qHTS assay (AID 1963588). Note: nearly all actives have a fitted effect of over 40% in size. The essentials:
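CHRM1-CHO calcium-flux assay, antagonist mode. Cells were seeded 18 h, dye-loaded 1 h at 37 C and given compound for 5 min at RT, then acetylcholine was added at 50nM. FDSS fluorescence was read 3 min; 15 concentrations, three runs.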

Test [14] shares this target. Nature of the test: Cholinergic receptor muscarinic 1 (CHRM1) small molecule agonists, cell-based qHTS assay (AID 1963589). Note: nearly all actives have a fitted effect of over 35% in size. The essentials:
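CHO cells stably expressing human CHRM1 were loaded with calcium dye for 1 h at 37 C, then compound was added in agonist mode. Intracellular calcium fluorescence was followed kinetically at 1 s intervals. Fifteen concentrations were tested in three independent runs.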

A short description of test [15]: cAMP Responsive Elements (CRE) small molecule antagonists, cell-based qHTS assay (AID 1963591; active = well fitted inhibition curve with a large enough effect in the signal ratio in the repeat runs, not every such curve was filed as active; the % refers to the signal ratio). The essentials:
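CRE-bla HEK293T cells plated 18 h, then given compound plus NKH477 at 0.25 uM final for 3 h at 37C. Beta-lactamase reporter read with LiveBLAzer B/G FRET substrate after 2 h at room temperature.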

The target of test [16] is Beta-2 adrenergic receptor (Homo sapiens) (UniProt P07550). Nature of the test: Adrenergic beta2 receptor (ADRB2) small molecule antagonists, cell-based qHTS assay (AID 1963592). Note: series mostly up to about 92 µM; nearly all actives have a fitted effect of over 50% in size. The essentials: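 Cells (CHO, stable ADRB2 overexpression) incubated 18-20hr at 37C; compounds added from DMSO; agonist mix (1nM isoproterenol, 100uM IBMX, 25uM Ro-20-1724) added; 0.5hr RT; d2-cAMP and anti-cAMP-cryptate added; 1hr RT; 665/615 nm read.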

The target of test [17] is D(2) dopamine receptor (Homo sapiens) (UniProt P14416). Nature of the test: Dopamine D2 receptor (DRD2) small molecule agonists, cell-based qHTS assay (AID 1963594). Note: nearly all actives have a fitted effect of over 35% in size. The essentials: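 HEK293 cells stably expressing DRD2 were cultured 24 h at 37 C, then given Ro20-1724 (0.1 mM final) and compounds for 10 min at room temperature. NKH477 (200nM) was then added for 30 min. cAMP was read by HTRF.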

The target is the same in test [18]. Nature of the test: Dopamine D2 receptor (DRD2) small molecule antagonists, cell-based qHTS assay (AID 1963595; active = well fitted inhibition curve with a large enough effect in the signal ratio in the repeat runs, with a control signal flat; the % refers to the signal ratio). The essentials: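 In this cell-based antagonist screen, compounds act for 10 min at room temperature before a 30 min challenge with 12 nM quinpirole and 200 nM NKH477. cAMP is quantified by HTRF competition in DRD2-HEK293 cells containing 0.1 mM Ro20-1724.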

Test [19] in a line: cAMP Responsive Elements (CRE) small molecule agonists, cell-based qHTS assay (AID 1963590). The essentials: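 CRE-bla HEK 293T cells, 2,000/well in DMEM with 10% dialyzed FBS and 25 mM HEPES, pre-incubated 18 h at 37 C, then exposed to compound 3 h at 37 C. Beta-lactamase reporter read with LiveBLAzer B/G FRET substrate after 2 h at room temperature.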

Molecules are shown by their SMILES. Values without a mark were called inactive. Inconclusive results are not listed. Active and inactive are the calls of the source. Unless noted, calls come from the whole dose curve.

Chain of KiSS-1 receptor (Homo sapiens) (Q969F8 whole entry, looked up): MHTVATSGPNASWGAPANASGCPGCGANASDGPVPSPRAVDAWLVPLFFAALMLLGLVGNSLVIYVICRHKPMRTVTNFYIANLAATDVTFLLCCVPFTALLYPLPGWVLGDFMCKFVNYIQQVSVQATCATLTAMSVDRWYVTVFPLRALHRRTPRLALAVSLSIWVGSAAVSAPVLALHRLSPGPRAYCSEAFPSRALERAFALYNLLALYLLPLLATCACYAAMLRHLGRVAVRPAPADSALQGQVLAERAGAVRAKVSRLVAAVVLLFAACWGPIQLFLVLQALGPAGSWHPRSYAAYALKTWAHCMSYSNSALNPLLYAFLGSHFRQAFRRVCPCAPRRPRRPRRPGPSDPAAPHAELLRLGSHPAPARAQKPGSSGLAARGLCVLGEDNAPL
Chain of Muscarinic acetylcholine receptor M1 (Homo sapiens) (P11229 whole entry, looked up): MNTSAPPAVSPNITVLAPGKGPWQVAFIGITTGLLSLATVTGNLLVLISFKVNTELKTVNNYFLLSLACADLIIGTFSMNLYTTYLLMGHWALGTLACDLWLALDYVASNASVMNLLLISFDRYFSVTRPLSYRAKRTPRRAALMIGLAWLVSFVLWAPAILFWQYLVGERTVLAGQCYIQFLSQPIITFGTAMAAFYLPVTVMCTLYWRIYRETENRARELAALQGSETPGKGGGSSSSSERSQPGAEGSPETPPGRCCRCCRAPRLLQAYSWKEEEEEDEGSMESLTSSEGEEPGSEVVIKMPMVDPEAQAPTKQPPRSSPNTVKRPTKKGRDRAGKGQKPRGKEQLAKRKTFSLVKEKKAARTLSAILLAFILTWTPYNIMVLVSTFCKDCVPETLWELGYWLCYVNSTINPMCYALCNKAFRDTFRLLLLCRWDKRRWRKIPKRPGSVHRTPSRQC
Chain of Gonadotropin-releasing hormone receptor (Homo sapiens) (P30968 whole entry, looked up): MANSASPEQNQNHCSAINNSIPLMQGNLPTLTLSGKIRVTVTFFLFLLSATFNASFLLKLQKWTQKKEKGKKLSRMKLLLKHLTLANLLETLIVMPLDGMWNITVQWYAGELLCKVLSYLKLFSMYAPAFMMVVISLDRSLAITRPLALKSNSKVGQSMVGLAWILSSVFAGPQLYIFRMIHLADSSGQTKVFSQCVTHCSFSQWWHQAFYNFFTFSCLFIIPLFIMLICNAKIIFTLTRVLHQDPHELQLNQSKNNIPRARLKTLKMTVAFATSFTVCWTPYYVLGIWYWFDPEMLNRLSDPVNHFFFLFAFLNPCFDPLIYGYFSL
Chain of Beta-2 adrenergic receptor (Homo sapiens) (P07550 whole entry, looked up): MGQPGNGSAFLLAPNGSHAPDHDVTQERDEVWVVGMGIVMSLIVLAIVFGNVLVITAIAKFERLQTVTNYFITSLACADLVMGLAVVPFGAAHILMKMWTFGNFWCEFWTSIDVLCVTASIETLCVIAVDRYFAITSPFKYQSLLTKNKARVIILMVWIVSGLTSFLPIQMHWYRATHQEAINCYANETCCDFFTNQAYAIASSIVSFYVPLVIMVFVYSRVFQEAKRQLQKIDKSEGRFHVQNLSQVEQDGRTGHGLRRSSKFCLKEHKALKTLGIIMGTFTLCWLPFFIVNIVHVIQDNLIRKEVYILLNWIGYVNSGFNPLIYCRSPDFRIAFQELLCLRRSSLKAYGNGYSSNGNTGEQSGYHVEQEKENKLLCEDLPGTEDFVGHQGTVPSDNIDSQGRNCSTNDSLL
Chain of 5-hydroxytryptamine receptor 2A (Homo sapiens) (P28223 whole entry, looked up): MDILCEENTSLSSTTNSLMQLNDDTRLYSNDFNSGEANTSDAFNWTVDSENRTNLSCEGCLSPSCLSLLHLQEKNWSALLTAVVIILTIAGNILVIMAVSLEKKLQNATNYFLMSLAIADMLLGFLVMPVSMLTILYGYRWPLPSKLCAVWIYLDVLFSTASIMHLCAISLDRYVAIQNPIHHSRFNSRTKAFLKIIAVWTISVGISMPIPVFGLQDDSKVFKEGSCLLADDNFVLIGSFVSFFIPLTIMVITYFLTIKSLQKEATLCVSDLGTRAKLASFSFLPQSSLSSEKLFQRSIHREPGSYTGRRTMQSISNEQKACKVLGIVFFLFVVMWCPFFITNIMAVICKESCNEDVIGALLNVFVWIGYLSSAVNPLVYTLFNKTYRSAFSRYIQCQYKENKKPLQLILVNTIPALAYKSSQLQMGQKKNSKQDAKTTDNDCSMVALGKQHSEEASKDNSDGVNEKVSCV
Chain of D(2) dopamine receptor (Homo sapiens) (P14416 whole entry, looked up): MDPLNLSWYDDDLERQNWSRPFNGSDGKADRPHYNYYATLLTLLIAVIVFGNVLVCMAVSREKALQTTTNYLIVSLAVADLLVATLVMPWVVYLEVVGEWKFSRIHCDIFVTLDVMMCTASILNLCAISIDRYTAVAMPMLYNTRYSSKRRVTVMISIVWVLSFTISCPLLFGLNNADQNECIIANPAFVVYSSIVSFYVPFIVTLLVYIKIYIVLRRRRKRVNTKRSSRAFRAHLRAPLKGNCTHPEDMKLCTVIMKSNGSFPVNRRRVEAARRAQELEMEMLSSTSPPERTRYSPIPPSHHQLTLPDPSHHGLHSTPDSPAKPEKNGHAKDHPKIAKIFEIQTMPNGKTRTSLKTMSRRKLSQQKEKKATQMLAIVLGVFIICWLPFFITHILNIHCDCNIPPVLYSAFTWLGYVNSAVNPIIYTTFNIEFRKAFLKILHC

In the case of `CCCCN(CCCC)C(=O)N(CCCC)CCCC`, the Potency entry in [1], in test [3], in test [6], in [7], in test [8] and in test [9] was “inactive” each time. For the same compound, the Potency entry in [10], in test [11], in test [12], in test [13], in test [14] and in test [15] was “inactive” in each case. Moreover, the Potency entry in [16], in [17] and in test [18] was “inactive” throughout. Also, the Potency in test [2] was 61.1 µM (active). Besides, the result in test [4] and in test [5] was inactive.
For the compound `Cc1ccc(N(CCO)CCO)cc1`, the Potency result in test [1], in [2], in [3], in test [6], in test [7] and in [8] was “inactive” in each case. In addition, the Potency entry in test [9], in test [10], in test [11], in [12], in test [13] and in [14] was “inactive” in each case. Also, the Potency entry in test [19], in [15], in test [16], in test [17] and in [18] was “inactive” each time. In addition, the result in test [4] and in test [5] was inactive.
For the compound `CCCCCCCC(=O)OCC`, the Potency result in test [1], in test [2], in [3], in test [6], in test [7] and in test [8] was “inactive” each time. The Potency result in test [9], in test [10], in test [11], in test [12], in [13] and in test [14] was “inactive” in each case. Further, the Potency result in test [15], in test [16], in test [17] and in test [18] was “inactive” in each case. Besides, the result in test [4] and in test [5] was inactive.
